PubChem BioAssay AID624377 (The Scripps Research Institute Molecular Screening Center, 2012)
Among all 360,000 compounds or so, about 680 (0.19%) were called active. Cut-off read from the data, not from the text of the source: active = inhibition above about 25%; inactive = the rest. Many of the other results were omitted from the sample, so actives are more common in it than they were.

biological target: Arf-GAP with SH3 domain, ANK repeat and PH domain-containing protein 1 (Homo sapiens) (UniProt Q9ULH1); assay: blockers of ASAP1-stimulated ARF1 GTP hydrolysis – biochemical, fluorescence polarization, primary screen (AID 624377); conditions: GDP FP detection, at 16.5 µM, hits give high values;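 note: 0% = vehicle with enzyme and substrate and 100% = no enzyme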
Sequence (Q9ULH1 325-724 limits assumed): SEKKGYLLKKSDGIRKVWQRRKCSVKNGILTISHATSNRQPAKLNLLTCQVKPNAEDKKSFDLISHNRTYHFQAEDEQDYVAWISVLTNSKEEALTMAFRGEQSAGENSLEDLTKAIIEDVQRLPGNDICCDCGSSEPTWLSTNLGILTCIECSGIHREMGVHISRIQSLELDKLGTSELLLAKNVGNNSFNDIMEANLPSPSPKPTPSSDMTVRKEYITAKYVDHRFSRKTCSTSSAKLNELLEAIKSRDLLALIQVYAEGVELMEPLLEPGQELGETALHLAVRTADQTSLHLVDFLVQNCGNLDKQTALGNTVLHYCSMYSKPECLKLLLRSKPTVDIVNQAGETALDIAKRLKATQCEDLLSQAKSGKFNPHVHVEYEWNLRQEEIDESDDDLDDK

SMILES	inhibition
Cc1cc(OC(=O)NCCc2ccc(F)cc2)ccc1F	-5.01% (inactive)
N#Cc1cc([N+](=O)[O-])ccc1Oc1cccc(/C=N/NC(=O)c2ccc(Cl)cc2)c1	25.2% (active)
COC(=O)[C@]12C[C@H](CC(=O)N3CCN(C(=O)C4CC4)CC3)C(=O)N(Cc3ccc4c(c3)OCO4)C1=C[C@H](C(C)(C)C)O[C@@H]2C	-0.19% (inactive)
COc1cccc(-c2cc(NC(C)=O)c3ncc(-c4cccc(C(C)=O)c4)n3c2)c1	-0.92% (inactive)
CC(=NNC(=O)c1ccncc1)c1ccc(Cl)c(Cl)c1	-23.7% (inactive)
Cc1cc(Br)cn2c(Cc3ccccc3C(F)(F)F)c(-c3ccc(C#N)cc3)nc12	-9.38% (inactive)
COc1ccc(C(CNC(=O)c2cccc(NS(=O)(=O)c3ccc(C)c(F)c3)c2)N2CCCC2)cc1 (stereo not drawn)	-8.53% (inactive)
O=S1(=O)c2ccc(Br)cc2-n2nncc2CN1Cc1cccc(Cl)c1	-4.19% (inactive)
CN(CCO)c1ccc(/C=N/Nc2nncc3ccccc23)cc1	4.89% (inactive)
Cc1ccccc1C(=O)N[C@H](C(=O)N1CCC[C@H]1C(=O)NCc1ccccc1)C(C)C	-8.79% (inactive)
C[C@H](O)[C@@H]1C(=O)N2CCc3c([nH]c4c(-c5ccc6c(c5)OCO6)cccc34)[C@@H]2C[C@@H]1N(C)C(=O)c1ccco1	-3.66% (inactive)
Nc1ncnc2c1ncn2[C@@H]1O[C@H](C(=O)N[C@@H](CCc2ccccc2)C(=O)N2CCCN(Cc3cccs3)CC2)[C@@H](O)[C@H]1O	-0.42% (inactive)
O=C(Nc1c(Cl)c(C2CC2)nn1-c1ccccc1)C(Cl)(Cl)Cl	6.91% (inactive)
COc1ccc(NC(=O)CSc2nnnn2-c2cccc(OC)c2)cc1	3.21% (inactive)
COC(=O)Cc1nnn2c1[C@H](C)[C@H](c1ccccc1Br)OCC2	-9.73% (inactive)
O=C(NCc1ccccc1)[C@H]1CCCN1C(=O)[C@@H]1CCCN1C(=O)c1ccc(Cl)cc1Cl	-1.03% (inactive)
O=C(NCc1ccccc1)[C@H]1CCCN1C(=O)[C@H]1CCCN1C(=O)N1CCOCC1	11.6% (inactive)
CCN1CCCC1CNC(=O)c1ccc2c(c1)NC(=O)/C(=C\c1ccccc1F)S2 (stereo not drawn)	-12.3% (inactive)
Cc1cccc(N2Cc3ccccc3C2=NC(=O)c2ccc(Cl)nc2)c1	-4.91% (inactive)
Cc1cccc(-n2ncc(Cl)c(Cl)c2=O)c1	24.7% (active)
CCCCCCCCN1C(=O)[C@@H](CC(=O)N2CCN(C(=O)OCC)CC2)C[C@@]2(C(=O)OC)C1=C[C@H](C1CCCC1)O[C@@H]2C	-6.71% (inactive)
COC(=O)C1=C(C)N(Cc2ccccc2C(F)(F)F)C(=NCc2ccc(OC)cc2)NC1c1cccc(C(F)(F)F)c1 (stereo not drawn)	-0.5% (inactive)
Cc1ccc(C(=O)Nc2c(-c3ccccc3)[nH][nH]c2=O)cc1	-5.65% (inactive)
C[C@@H](CN1C2=NC[C@@H](Cc3ccccc3)N2C[C@H]1Cc1ccc(O)cc1)NC(=O)CCC1CCCCC1	-1.15% (inactive)
COC(=O)c1ccc(NCC(=O)c2ccccc2)cc1	24.7% (active)

SMILES	inhibition
O=C(CSc1nnnn1-c1ccc(O)cc1)c1ccc(F)cc1	1.74% (inactive)
Nc1[nH]c(C(=O)c2ccccc2)c(-c2ccc(Cl)cc2Cl)c1C(=O)c1ccccc1	1.42% (inactive)
COc1ccc(-n2nnnc2SCC(=O)c2ccc(OC)c(OC)c2)cc1	27.3% (active)
COCCCNC(=O)C[C@H]1C[C@@]2(C(=O)OC)C(=C[C@H](C(C)(C)C)O[C@@H]2C)N(Cc2ccc3c(c2)OCO3)C1=O	-0.04% (inactive)
CN1C(=O)C(Br)(Br)CC1c1cccnc1 (stereo not drawn)	2.71% (inactive)
COc1ccc(/C=N/Nc2ncnc3sc4c(c23)CCCC4)cc1O	27.3% (active)
O=C1[C@@H](c2ccccc2)[C@@H](c2ccccc2)N1c1ccccc1	-13% (inactive)
CCOC(=O)C1=C(C(=O)OCC)C2N(Cc3ccc(C#N)cc3)c3ccccc3[C@@]23C[C@@H](C(=O)OC)N(S(=O)(=O)c2ccc(F)cc2)C3=N1 (stereo partly drawn)	12.3% (inactive)
CCOC(=O)N1CCN(C(=O)C[C@H]2C[C@@]3(C(=O)OC)C(=C[C@H](C4CCCC4)O[C@@H]3C)N(Cc3ccccc3)C2=O)CC1	-6.46% (inactive)
CC(C)(C)n1nc(C2CC2)c(Br)c1NC(=O)c1ccccc1F	-0.45% (inactive)
Cc1ccc(N)cc1CN1CCN(c2ncc(Cc3ccccc3)cn2)CC1	12% (inactive)
COC(=O)C1=C(C)N(Cc2cccc(C(F)(F)F)c2)C(=NCc2cccc(C(F)(F)F)c2)NC1c1ccccc1C(F)(F)F (stereo not drawn)	4.19% (inactive)
COC(=O)C1=C(C)N(Cc2ccccc2C(F)(F)F)C(=NCc2ccc(C(F)(F)F)cc2)NC1c1ccc(F)cc1 (stereo not drawn)	8.73% (inactive)
COc1ccccc1Cc1c(-c2ccc(F)cc2)nc2ccc(C)cn12	-3.6% (inactive)
COc1ccc(CNS(=O)(=O)c2cc(Br)ccc2Br)cc1	-8.38% (inactive)
O=S(=O)(NCc1ccccc1)c1ccc(S(=O)(=O)N2CCCC2)cc1	16.8% (inactive)
COc1ccc(SSc2ccc(OC)cc2C(=O)O)c(C(=O)O)c1	-8.33% (inactive)
CN[C@H]1C[C@H]2c3[nH]c4c(-c5ccccc5)cccc4c3CCN2C(=O)[C@H]1[C@H](C)O	-4.1% (inactive)
Brc1ccc(COCCc2cn(Cc3ccccc3)c3ccccc23)cc1	-1.81% (inactive)
CC(=O)N1C[C@@H](CO)[C@@H](N(C)C(=O)C(C)(C)C)C[C@H]1c1ccccc1Br	-5.76% (inactive)
Cc1cc2c(nc1C)CCCN2C	-12% (inactive)
O=c1[nH]c(-c2ccccc2)cn1C1CCN(Cc2ccc(-c3nc4ccc(F)cc4nc3-c3ccccc3)cc2)CC1	6.64% (inactive)
COC(=O)c1c(-c2ccc(OC)cc2)c2c(c3c4ccccc4n(S(=O)(=O)c4ccc(C)cc4)c13)C(=O)N(C)C2	5.81% (inactive)
O=C(C(=O)N1CCC(CNC(=O)c2cccnc2Cl)CC1)c1cccs1	0.64% (inactive)
CCOc1ccccc1C(=O)N1CCC[C@@H]1C(=O)N1CCC[C@H]1C(=O)NCc1ccccc1	-4.19% (inactive)

SMILES	inhibition
COC(=O)c1ccc(NC(=O)C(C)N2C(=O)c3ccccc3C2=O)cc1 (stereo not drawn)	2.27% (inactive)
COC(=O)c1cc2c(c3c4cc(F)ccc4n(S(=O)(=O)c4ccccc4)c13)C(=O)N(Cc1ccccc1OC)C2	-0.6% (inactive)
OCCNc1nc2ccccc2n1-c1ncnc2sc3c(c12)CCC3	1.46% (inactive)
Nc1[nH]c(C(=O)c2ccc(Br)cc2)c(-c2ccc3c(c2)OCO3)c1C(=O)NCCc1c[nH]c2ccccc12	9.33% (inactive)
O=C(N[C@H](Cc1ccccc1)C(=O)N1CCCN(Cc2cccs2)CC1)[C@H]1O[C@@H](n2ccc(=O)[nH]c2=O)[C@H](O)[C@@H]1O	-8.2% (inactive)
N#Cc1cccc(C(=O)NCC2CCN(C(=O)C(=O)c3cc4ccccc4o3)CC2)c1	-11.4% (inactive)
C[C@@H]1ON(C)[C@H]2C[C@H]3c4cc(N5CCOCC5)ccc4CCN3C[C@@H]12	11.7% (inactive)
COC(=O)C1=C(C)N(Cc2ccccc2C(F)(F)F)C(=NCC2CC2)NC1c1cccc(Cl)c1 (stereo not drawn)	17.5% (inactive)
CC(=NNC(N)=O)c1ccc(Cl)c(-n2cccc2)c1	7.66% (inactive)
CC[C@H](NC(=O)[C@H](Cc1ccccc1)NC(=O)[C@H]1O[C@@H](n2cnc3c(=O)[nH]c(N)nc32)[C@H](O)[C@@H]1O)c1ccccc1	3.49% (inactive)
CC(C)[C@H]1COCCS(=O)(=O)N1Cc1ccccc1-c1cccc2c1sc1ccccc12	-8.72% (inactive)
C[C@@H]1CN([C@H](C)CO)C(=O)CCCn2cc(nn2)CO[C@H]1CN(C)C(=O)Nc1ccc(N2CCCCC2)cc1	-5.8% (inactive)
COC(=O)c1ccc(CN2C(=O)[C@]3(OCCC=C[C@H]3C)c3c(Br)cccc32)cc1	8.64% (inactive)
C[C@H](CO)N1C[C@H](C)[C@@H](CN(C)C(=O)Nc2ccccc2F)OCc2cn(nn2)CCCC1=O	-10.4% (inactive)
CCCN1C(=O)c2[nH]nc(-c3ccccc3)c2C1c1ccccc1 (stereo not drawn)	0.41% (inactive)
COC(=O)Nc1nc2ccc(C(=O)C3CC3)cc2[nH]1	3.58% (inactive)
O=C1Nc2ccccc2C1=NN=Cc1ccco1	1.27% (inactive)
CCN1C(=O)N[C@@H]2C[C@H](C(=O)N3CCCC3)[C@H](C)[C@H](c3ccccc3)C[C@@H]21	9.08% (inactive)
Cc1noc(C)c1NC(=O)Nc1ccc2c(c1)C(=O)N([C@H](C)CO)C[C@H](C)[C@H](CN(C)Cc1ccncc1)OCCCC[C@@H](C)O2	3.29% (inactive)
COCc1[nH]nc2c1C(c1ccccc1)N(c1ccccc1)C2=O (stereo not drawn)	-1.83% (inactive)
C=CCC[C@@H](CCCCC)OC(=O)/C=C/[C@@H](O)[C@H](O)C[C@H](O)CC=C	26.7% (active)
CCOC(=O)CNC(=O)N(C)[C@H]1C[C@H]2c3[nH]c4c(-c5ccc6c(c5)OCO6)cccc4c3CCN2C(=O)[C@H]1[C@H](C)O	-4.88% (inactive)
COc1cccc(NC(=O)N(C)C[C@@H]2OCc3cn(nn3)CCCC(=O)N([C@@H](C)CO)C[C@H]2C)c1	-14.2% (inactive)
